Experimental data published in PubChem BioAssay.
Several values for one entry are separate records, joined by “and”; a condition that tells them apart may be missing. Identical values can stand only once. For part of these data: Potency and affinity values are given separately. Activity calls are given as the source filed them. Rule as the data show it, unless noted: active = parasite load remaining mostly below about 12% (no sharp cut-off); inactive = mostly above about 10%.

Tests used:
[1] = polyglutamine-triggered caspase-3 activation inhibitors, cell-based (AID 1583); details: polyglutamine-induced caspase-3 activation, cell assay; stronger effect = higher value;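 tested at 10 µM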
[2] = suppressors of polyQ aggregation in yeast, 75Q-TubU reporter (AID 1593); details: Yeast 75Q polyglutamine aggregation reporter
[3] = rescue of polyQ-huntingtin neuronal dysfunction in worms, whole organism, C. elegans mechanosensory neurons, N-terminal huntingtin (AID 1599); details: touch response, stronger effect = higher value
[4] = inhibitors of mitochondrial cytochrome c release, biochemical, purified mitochondria (AID 1603); details: stronger effect = lower value;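 also: mouse liver mitochondria challenged with calcium chloride; signal normalized to the plate average as 100%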
[5] = inhibitors of polyQ protein aggregation (AID 1604); details: polyglutamine-induced protein aggregation inhibition assay; stronger effect = higher value; tested at 2.5 µM
[6] = enhancers of glutamate uptake in motor neurons, MN-1 cell line (AID 1612); details: MN-1 motor neuron cells, stronger effect = higher value;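 also: tested at 1 µM final; 0% = mean of DMSO vehicle wells on each plate; positive means more glutamate uptake than control and negative means less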
[7] = reducers of polyQ inclusions in PC12 cells, cell-based, NGF-treated PC12, GFPQ80 (AID 1614); details: PC12 NGF-treated GFP-polyQ80 inclusion reduction;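 also: lower means fewer inclusions and 0 means no inclusions at all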
[8] = suppressors of polyglutamine aggregation in yeast, 75Q-TubH (AID 1616); details: S. cerevisiae 75Q-TubH polyglutamine aggregation suppression; stronger effect = higher value
[9] = liver-stage malaria parasite growth inhibition, primary screen, cell-based, HepG2, luciferase luminescence, HepG2 viability (AID 624349);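 also: 100% = mean of DMSO negative control wells on the same plate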; details: P. berghei liver stage in HepG2, luciferase luminescence, concentration not given here; parasite load remaining: stronger effect = lower value; viability: measured here: HepG2 viability without parasites
[10] = differential killing of epithelial or mesenchymal cells, primary screen, imaging, PC-3E GFP, TEM4-18 mCherry, co-culture (AID 1345086;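 active = compounds killing one labelled cell type while sparing the other, by normalised counts and ratio limits, not self-fluorescent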;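 as to all read-outs here: cells exposed to compound for 72 h before imaging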;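 as to red/green cell ratio (normalised): normalised mesenchymal count divided by normalised epithelial count so high means epithelial killing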); details: imaging cell counts, at 1 µM; for red/green cell ratio (normalised): actives lie on both sides, counts scaled to control wells, 1 = unselective
[11] = sensitizers of A549 cells to miR-34 induction, primary screen, imaging, A549 dox-inducible miR-34, nuclei and caspase counts (AID 1347080;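 active = compounds whose cell count with miR-34 switched on is under 0.7 times the count with it off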); details: A549 miR-34 inducible, Hoechst nuclei count, 48 h
[12] = viability rescue of complex I mutant cybrids, primary screen, cell-based, galactose medium, ATP luminescence (AID 1645843;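 active = z-score of at least 1.8 in each of two replicates, scored against plate mean and spread of sample wells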;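 also: positive z means more ATP and so rescue of galactose-driven cybrid death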); details: complex I mutant cybrid cells, 72 h, stronger effect = higher value
[13] = measured here: epithelial PC-3E GFP cell survival
[14] = measured here: mesenchymal TEM4-18 mCherry cell survival
[15] = stronger effect = lower value, cell number ratio, induced over uninduced
[16] = measured here: relative caspase fold change +Dox/-Dox
[17] = measured here: total cells with miR-34 induction, stronger effect = lower value
[18] = measured here: total cells without miR-34 induction

Row | Structure (SMILES) | inhibition [1] | score [2] | rescue above control [3] | cytochrome c release ratio [4] | inhibition of aggregation [5] | glutamate uptake change [6] | inclusion score [7] | aggregation suppression score [8] | parasite load remaining [9] | viability [9] | red/green cell ratio (normalised) [10] | normalised cell number [10, 13] | normalised cell number [10, 14] | fold change [11, 15] | fold change [11, 16] | cell count [11, 17] | cell count [11, 18] | z-score [12]
1 | CC(COc1ccccc1)NC(C)[C@H](O)c1ccc(O)cc1 (stereo partly specified) | -10.5% | 1.07 | -0.43 | 0.93 | 67.5% | 5.98% | 2 | 0.981 | 58.3% (inactive) | 72.5% and 101% | 1.11 (inactive) | 1.16 | 1.29 | 0.796 (inactive) | 1.19 | 10800 | 13600 | 
2 | CC12CCC(=O)C=C1CCC1C2[C@@H](O)CC2(C)C1CC[C@]2(O)C(=O)COP(=O)(O)O (stereo partly specified) | -6.16% | 1.65 | -3.35 | 1.1 | 44.7% | 26.3% | 2 | 1.46 | 75.6% (inactive) | 91.2% | 0.95 (inactive) | 1.05 | 0.99 | 0.789 (inactive) | 1.68 | 7430 | 9410 | 
3 | C[C@@H]1CC2C3CCC4=CC(=O)C=C[C@]4(C)[C@@]3(F)[C@@H](O)C[C@]2(C)[C@@]1(O)C(=O)COP(=O)(O)O (stereo partly specified) | -13.7% | 2.71 | -9.5 | 0.74 | 70.1% | 6.45% | 2.5 | 1.87 | 113% (inactive) and 77.9% (inactive) | 75.1% and 87% | 1.5 (inactive) | 1.11 | 1.67 | 0.847 (inactive) | 1.88 | 7240 | 8540 | 
4 | NC(N)=Nc1nc(CSCC/C(N)=N\S(N)(=O)=O)cs1 | -15% | 1.36 | -0.31 | 1.43 | 82% | -4.06% | 1 | 1.04 | 106% (inactive) and 35.6% (inactive) | 69.4% and 84.3% | 1.13 (inactive) | 0.95 | 1.07 | 0.887 (inactive) | 1.64 | 11500 | 12900 | 
5 | CO[C@@]1(NC(=O)CSCC#N)C(=O)N2C(C(=O)O)=C(CSc3nnnn3C)CSC21 (stereo partly specified) | 20.8% | 1.29 | -0.81 | 0.56 | 33.3% | -5.52% | 2 | 1.5 | 99.4% (inactive) and 54.5% (inactive) | 73% and 111% | 0.89 (inactive) | 1.07 | 0.95 | 0.923 (inactive) | 3.61 | 12200 | 13200 | 
6 | C[C@]12CCC(=O)C=C1CCC1C2[C@@H](O)C[C@@]2(C)C1CC[C@]2(O)C(=O)CO (stereo partly specified) | 5.24% | 1.39 | -4.34 | 1.36 | 63.4% | 10.6% | 2 | 1.61 | 94% (inactive) | 99.2% | 1.04 (inactive) | 1.28 | 1.34 | 0.949 (inactive) | 3.13 | 7100 | 7490 | 
7 | CO[C@@H]1[C@@H](O[C@@H]2O[C@H](C)[C@@H](O[C@H]3C[C@@](C)(O)[C@H](O)[C@H](C)O3)[C@H](N(C)C)[C@H]2O)[C@@H](CC=O)C[C@@H](C)[C@@H](O[C@H]2CC[C@H](N(C)C)[C@@H](C)O2)/C=C/C=C/C[C@H](C)OC(=O)C[C@H]1O | 7.63% | 1.61 | 24.9 | 1.41 | 50.8% | -5.09% | 2 | 1.01 | 143% (inactive) and 69.7% (inactive) | 83.9% and 197% | 0.86 (inactive) | 1.23 | 1.05 | 0.795 (inactive) | 4.68 | 10300 | 12900 | 
8 | CC(=O)OCC(=O)[C@H]1CCC2C3CCC4=CC(=O)CC[C@]4(C)C3CC[C@@]21C (stereo partly specified) | -3.1% | 0.92 | -2.35 | 1.07 | 63.5% | 23% | 2.5 | 0.669 | 44.3% (inactive) | 97.7% | 1.09 (inactive) | 1.34 | 1.47 | 0.848 (inactive) | 2.3 | 9410 | 11100 | 
9 | CNC[C@@H](O)c1ccc(O)c(O)c1 | 15.5% | 1.46 | -0.75 | 0.7 | 86.2% | -6.16% | 1 | 1.31 | 51.9% (inactive) and 119% (inactive) | 72.9% and 92% | 1.49 (inactive) | 1.01 | 1.5 | 0.901 (inactive) | 3.62 | 11500 | 12800 | 
10 | COC(=O)C1[C@H]2C[C@H]3c4[nH]c5ccccc5c4CCN3C[C@@H]2CC[C@@H]1O (stereo partly specified) | -35.1% | 1.22 | 15.8 | 0.69 | 9.99% | -7.18% | 2 | 1.41 | 81.2% (inactive) and 40.6% (inactive) | 73.2% and 95.3% | 1.01 (inactive) | 1.03 | 1.04 | 0.924 (inactive) | 3.3 | 12100 | 13100 | 
11 | C[C@]12CCC(=O)C=C1CCC1C2[C@@H](O)C[C@@]2(C)C1CC[C@]2(O)C(=O)COC(=O)CCC(=O)O (stereo partly specified) | 7.51% | 1.55 | -3.62 | 1.58 | 37.2% | -0.65% | 2 | 1.36 | 137% (inactive) and 66.7% (inactive) | 78.6% and 93.3% | 1.43 (inactive) | 0.86 | 1.23 | 0.766 (inactive) | 0.842 | 7240 | 9450 | 
12 | CN1C2CC(OC(=O)[C@H](CO)c3ccccc3)C[C@H]1[C@H]1OC21 (stereo partly specified) | 15.1% | 1.26 | 6.9 | 1.03 | 58.7% | 1.71% | 2 | 1.18 | 98.3% (inactive) and 40.5% (inactive) | 76.7% and 88.6% | 0.76 (inactive) | 1.11 | 0.84 | 0.977 (inactive) | 3.37 | 11400 | 11600 | 
13 | CN(C)CCCO[C@H]1[C@@H](C(O)CO)OC2OC(C)(C)O[C@@H]21 (stereo partly specified) | 13.5% | 1.28 | -9.95 | 1.02 | 85.9% | -4% | 2 | 1.2 | 121% (inactive) and 48% (inactive) | 87.2% and 101% | 0.97 (inactive) | 0.98 | 0.95 | 0.948 (inactive) | 2.91 | 12000 | 12700 | 
14 | CCN1CCN(C(=O)NC(C(=O)NC2C(=O)N3C(C(=O)O)=C(CSc4nnnn4C)CSC23)c2ccc(O)cc2)C(=O)C1=O (stereo unspecified) | 16.1% | 1.1 | -10 | 0.84 | 50.2% | 15.1% | 2 | 1.47 | 146% (inactive) and 45.3% (inactive) | 72.7% and 103% | 1.23 (inactive) | 0.99 | 1.22 | 0.914 (inactive) | 3.35 | 12000 | 13100 | 
15 | CCN1CCN(C(=O)NC(C(=O)N[C@@H]2C(=O)N3[C@@H]2SC(C)(C)[C@@H]3C(=O)O)c2ccccc2)C(=O)C1=O (stereo partly specified) | -12.4% | 1.33 | 11.4 | 1 | 57.7% | 3.02% | 2 | 1.27 | 83.4% (inactive) and 122% (inactive) | 73% and 103% | 1.25 (inactive) | 0.93 | 1.17 | 0.831 (inactive) | 1.11 | 10100 | 12200 | 
16 | CCCCCC(=O)O[C@]1(C(C)=O)CCC2C3CCC4=CC(=O)CC[C@]4(C)C3CC[C@@]21C (stereo partly specified) | 18.1% | -0.83 | -3.14 | 0.32 | 35% | 9.62% |  | 0.43 | 13.1% (inactive) and 0.105% (inactive) | 72.1% and 76.8% | 1.01 (inactive) | 1.08 | 1.09 | 0.912 (inactive) | 1.72 | 7140 | 7840 | 
17 | C[C@H]1CC2C([C@@H](O)C[C@@]3(C)C2CC[C@]3(O)C(=O)CO)[C@@]2(C)C=CC(=O)C=C12 (stereo partly specified) | 13.3% | 1.06 | -2 | 0.64 | 83.1% | 14.1% | 2 | 1.35 | 110% (inactive) and 67.7% (inactive) | 78.4% and 89.4% | 1.21 (inactive) | 1.36 | 1.64 | 0.922 (inactive) | 1.43 | 7440 | 8070 | 
18 | C#C[C@]1(O)CCC2C3CCc4cc(OC)ccc4C3CC[C@@]21C (stereo partly specified) |  |  |  |  |  |  |  |  | 13.7% (inactive) | 131% | 1.01 (inactive) | 1.1 | 1.11 | 0.913 (inactive) and 0.85 (inactive) | 1.29 and 1.24 | 8740 and 9660 | 9570 and 11400 | -1.44 (inactive)
19 | C[C@]12CCC3c4ccc(OS(=O)(=O)O)cc4CCC3C1CCC2=O (stereo partly specified) |  |  |  |  |  |  |  |  | 45.1% (inactive) | 102% | 0.91 (inactive) | 0.94 | 0.86 | 0.918 (inactive) and 0.865 (inactive) | 1.03 and 4.55 | 9150 and 11800 | 9970 and 13700 | 0.9 (inactive)
20 | C#C[C@]1(O)CCC2C3CCC4=CC(=O)CC[C@@H]4C3CC[C@@]21CC (stereo partly specified) | 13.1% | 1.25 | 7 | 0.87 | 11.1% | -5.94% | 2 | 1.03 | 86.4% (inactive) and 40.3% (inactive) | 65.9% and 90.1% | 1.08 (inactive) | 0.78 | 0.84 | 0.867 (inactive) | 2.88 | 10400 | 12000 | 
21 | C#C[C@]1(O)CCC2C3CCC4=C(CCC(=O)C4)C3CC[C@@]21C (stereo partly specified) | -10.6% | 0.8 | -0.46 | 1.11 | 55.6% | -10.2% |  | 0.537 | 73.4% (inactive) and 48.3% (inactive) | 71.3% and 92% | 1.12 (inactive) | 1.18 | 1.32 | 0.929 (inactive) | 1.51 | 11200 | 12100 | 
22 | C[C@]12CCC(=O)C=C1CCC1C2C(=O)C[C@@]2(C)C1CC[C@]2(O)C(=O)CO (stereo partly specified) |  |  |  |  |  |  |  |  |  |  | 0.7 (inactive) | 1.3 | 0.91 | 0.915 (inactive) | 1.12 | 9120 | 9960 | 0.345 (inactive)
23 | C#C[C@]1(O)CCC2C3CCC4=CC(=O)CC[C@@H]4C3CC[C@@]21C (stereo partly specified) | -3.25% | 0.94 | 10.4 | 1.47 | 89.7% | -5.05% | 2 | 0.524 | 118% (inactive) and 51.8% (inactive) | 71.2% and 90% | 0.86 (inactive) | 1.29 | 1.11 | 0.914 (inactive) | 1.55 | 10400 | 11300 | 
